Test [1] deals with XIP peptide (Xip251-270) binding. Put plainly: XIP fragment 251-270 binding compounds – biochemical, small-molecule microarray, fluorescence 635/667 nm, 0.1 µg/mL protein, primary screen (AID 1182). Particulars: fluorescent protein binding, 635 nm, higher = more signal, called active from +8 up or from −8 down.
A further test has as its system XIP peptide (Xip251-270). Briefly: compounds binding XIP fragment 251-270 – biochemical, small-molecule microarray, fluorescence 635/667 nm, 0.5 µg/mL protein, primary screen (AID 1183). Particulars: fluorescence 635 nm, higher = more signal.
A short description of test [2]: blood-stage malaria parasite viability loss – strain 3D7, DAPI fluorescence, 100 nL, primary screen (AID 1184).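 Also: parasites grown inside human red blood cells in medium with human serum.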 Particulars: P. falciparum 3D7 growth, 3 d, higher = more signal.
Test [3] has as its target Homeobox protein Hox-A13 (Mus musculus) (UniProt Q62424). Briefly: disruptors of Hoxa13 oligonucleotide interaction – biochemical, fluorescence polarization, labeled oligonucleotide, primary screen (AID 1185). Particulars: Hoxa13:DNA binding, 15 min, higher = more signal, called active from +8 up or from −8 down.
Test [4] can be described thus: blockers of DNA damage checkpoint Chk1 activation – imaging, HeLa, hydroxyurea, phospho-Chk1 antibody, percent positive cells, primary screen (AID 1186). Particulars: hydroxyurea-induced phospho-Chk1 immunofluorescence imaging, higher = more signal.
Test [5] can be described thus: blockers of DNA damage checkpoint Chk1 activation – imaging, HeLa, hydroxyurea, phospho-Chk1 nuclear intensity, primary screen (AID 1187). Particulars: hydroxyurea-induced phospho-Chk1 immunofluorescence imaging, higher = more signal.

SMILES strings stand for the structures. The source made the active and inactive calls. Unless noted, no rule for the calls is given here.

Sequence of Homeobox protein Hox-A13 (Mus musculus) (Q62424 whole entry, looked up): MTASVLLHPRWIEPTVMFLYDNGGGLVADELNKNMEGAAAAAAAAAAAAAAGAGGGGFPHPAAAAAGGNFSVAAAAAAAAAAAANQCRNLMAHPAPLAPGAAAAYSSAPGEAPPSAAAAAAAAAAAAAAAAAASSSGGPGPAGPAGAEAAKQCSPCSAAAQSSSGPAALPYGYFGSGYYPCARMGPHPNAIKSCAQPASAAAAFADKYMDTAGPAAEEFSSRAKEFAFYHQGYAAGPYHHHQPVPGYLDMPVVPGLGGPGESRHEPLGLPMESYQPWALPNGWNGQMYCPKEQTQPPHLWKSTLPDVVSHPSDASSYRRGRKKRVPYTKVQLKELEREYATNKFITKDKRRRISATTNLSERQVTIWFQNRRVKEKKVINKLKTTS

For the molecule `Cc1ccc([C@H]2C(C(=O)O)=C[C@@H](C)N2S(=O)(=O)c2ccc(C)cc2)cc1`, the composite z-score in test [1] was 1.78 (inactive); in the test with XIP peptide (Xip251-270) it was -0.43. Further, the z-score in test [2] was 0.159; in test [3] it was -3.09 (inactive); in test [4], 0.502 (inactive); in test [5], 0.176 (inactive).

Consider `COCCOC(=O)N1C(=O)[C@@]2(c3cc(C#CC4=CCCCC4)ccc31)[C@H](C(=O)NC[C@H](O)c1ccccc1)[C@H]1C(=O)O[C@H](c3ccccc3)[C@H](c3ccccc3)N1[C@@H]2c1ccc(O)cc1`, for which the composite z-score in test [1] is 0.304 (inactive); in the test on XIP peptide (Xip251-270), 0.744. In addition, the z-score in test [2] was -1.39; in test [3] it was -0.485 (inactive); in test [4], 0.279 (inactive); in test [5], 0.475 (inactive).

For the molecule `O=C1OCCC=C[C@H]2OC34C=CCN(Cc5ccccc5)C(=O)[C@H]3N(CCCCCCO)C(=O)[C@@H]4C12` (stereo partly drawn), the composite z-score is -0.271 (inactive) in test [1] and 0.8 in the test with XIP peptide (Xip251-270). The z-score in test [2] was 0.0921; in test [3] it was -4.32 (inactive); in test [4], 0.249 (inactive); in test [5], 0.489 (inactive).

As to `COCCOC(=O)N1C(=O)[C@@]2(c3cc(C#CCC(C(=O)OC)C(=O)OC)ccc31)[C@H](c1ccccc1OCCO)N1[C@H](c3ccccc3)[C@H](c3ccccc3)OC(=O)[C@H]1[C@@H]2C(N)=O`, the composite z-score in test [1] was 0.547 (inactive); in the test with XIP peptide (Xip251-270), 0.827. For the same molecule, the z-score was -2.07 in test [2], -1.36 (inactive) in test [3], -0.192 (inactive) in test [4] and -0.0971 (inactive) in test [5].

On to `COCC(=C=CC[C@H](O)c1ccc(OCCO)cc1)C[C@H](O)c1cc(Cl)cc(Cl)c1O`, for which the values for the composite z-score (in test [1]; in the test with XIP peptide (Xip251-270)) were 0.423 (inactive) and 0.161, respectively. The z-score in test [2] was -1.55; in test [3], -4.13 (inactive); in test [4], -0.559 (inactive); in test [5], 0.56 (inactive).

Regarding `C=C(CCCC)C(=O)CC[C@H](OC(=O)c1cccnc1)c1cccc(OCCO)c1`, the composite z-score in test [1] is 0.179 (inactive); in the test with XIP peptide (Xip251-270), 0.143. Further, the z-score in test [2] was -3.03; in test [3], -4.56 (inactive); in test [4], -0.296 (inactive); in test [5], -0.249 (inactive).

`CCOC(=O)[C@H]1C[C@H]2O[C@@]23C[C@H]1C(=O)N1CCCC1[C@@H]3O[Si](C)(C)C(C)(C)C` (stereo partly drawn): the composite z-score in test [1] was -0.0593 (inactive); with XIP peptide (Xip251-270), -0.829. Moreover, the z-score is -0.329 in test [2], -5.3 (inactive) in test [3], -0.0084 (inactive) in test [4] and -0.115 (inactive) in test [5].

Consider `CC(=CC1CCCCC1)[C@@H](NC(=O)c1ccc(C(F)(F)F)cc1)c1ccc(-c2ccccc2)cc1`, for which the values for the composite z-score (in test [1]; in the test on XIP peptide (Xip251-270)) were -0.138 (inactive) and -0.569, respectively. Further, the z-score in test [2] was -0.0178; in test [3], -1.48 (inactive); in test [4], 0.191 (inactive); in test [5] it was 0.498 (inactive).

As to `CC(C)CNC(=O)[C@@]1(c2ccc([N+](=O)[O-])cc2)CC(=O)N(CC23CC4CC(CC(C4)C2)C3)[C@@H]1c1ccc(CO)cc1`, the results for the composite z-score (in test [1]; in the test on XIP peptide (Xip251-270)) were 1.1 (inactive) and 0.796, respectively. The z-score in test [2] was 0.0716; in test [3], -4.17 (inactive); in test [4], -0.471 (inactive); in test [5], -0.141 (inactive).

Consider `COC(=O)[C@@]1(Cc2ccccc2)[C@H]2c3cc(C(=O)N4CCCC4)n(Cc4ccc(C)o4)c3C[C@H]2CN1C(=O)c1ccccc1`, for which the composite z-score in test [1] is 1.04 (inactive); in the test with XIP peptide (Xip251-270), 0.814. Also, the z-score in test [2] is -1.11; in test [3], -4.62 (inactive); in test [4], 0.56 (inactive); in test [5], 0.421 (inactive).

For `COc1c(C)cc(-c2cc3c(c(-c4ccc(Oc5ccccc5)cc4)n2)[Si](C(C)C)(C(C)C)OC3)cc1C`, the figures for the composite z-score (in test [1]; with XIP peptide (Xip251-270)) were -0.631 (inactive) and -0.466, respectively. The z-score was -0.898 in test [2], -0.746 (inactive) in test [3], 0.621 (inactive) in test [4] and 0.37 (inactive) in test [5].

As for `CCCCC=C[C@@H](NC(=O)c1cccs1)c1ccccc1`, the composite z-score was -0.0837 (inactive) in test [1] and -0.513 in the test with XIP peptide (Xip251-270). Also, the z-score in test [2] was -0.414; in test [3], -3.05 (inactive); in test [4], -0.483 (inactive); in test [5], -0.695 (inactive).

Consider `CC(=O)C1=CCC(c2ccccc2)N(S(=O)(=O)c2ccc(C)cc2)C1` (stereo not drawn), for which the composite z-score is 0.651 (inactive) in test [1] and 0.473 in the test with XIP peptide (Xip251-270). The z-score in test [2] was -1.33; in test [3] it was -3.89 (inactive); in test [4] it was 0.532 (inactive); in test [5] it was 0.216 (inactive).

For the origin of these results see PubChem BioAssay.
